This is a sample that favours compounds with a hit; in the whole collection about 19% have one here.
IL-1B inflam inh: inflammasome signaling inhibition, IL-1 beta readout | activity change, % at 57.5 µM | 360,000 tested, 4.7% active | AID 743279 | THP-1 LPS/ATP IL-1B secretion, AlphaLISA, 16 h; active compounds read low; in the data active = activity change below about -50%; inconclusive = mostly about -30% to -49%
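THP-1 cells pretreated 1 hr with compounds (up to 57.5 uM final), then stimulated with LPS (250 ng/mL final) plus ATP (1.25 mM final); secreted IL-1B measured by AlphaLISA after 16 hr, decreased signal indicating inhibition.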
DT40 TDP1 no CPT: qHTS for Inhibitors of human tyrosyl-DNA phosphodiesterase 1 (TDP1): qHTS in cells in absence of CPT. DT40 Tdp1-/- hTDP1 cells, no CPT, ATP luminescence, 48 h. Potency, µM (series often up to 46.2 µM), hits mostly inhibitors. 420,000 tested, 15% active. AID 686978, 2013; also: nearly all actives have a fitted effect of over 55% in size
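Chicken DT40 Tdp1-/- cells stably complemented with human TDP1 were seeded at 400 cells/well with DMSO in place of 20 nM camptothecin. After compound pinning, cells grew at least 48 hr at 37 °C; viability read by CellTiter-Glo luminescence.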
HT1080 IDH1KD tx: toxicity to HT-1080 IDH1 knockdown cells (counter line); HT-1080 IDH1 knockdown viability, ATP luminescence, 48 h; Potency, µM (doses to about 46.1 µM), usual class: cytotoxic; 360,000 tested, 2% active; AID 686971
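HT-1080-IDH1KD cells (IDH1 knocked down), 750/well in RPMI with 5% FBS, treated with compound 48 h at 37 degrees C. Viability by CellTiter-Glo luminescence, normalised to DMSO and no-cell wells; concentration-response curves classed.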
uPA generation: blocks generation of uPA at the cell surface; cell surface uPA generation assay, qHTS; Potency, µM (titrated, usually from 38.3 µM), most hits filed as inhibitors; 330,000 tested, 0.31% active; active = well fitted inhibition curve with a large enough effect; inconclusive = small, poorly fitted or top-dose-only effect; inactive = no such curve, though single readings can be large or run the other way; tested in mouse RAW 264.7 cells; also: nearly all actives have a fitted effect of over 55% in size
HT1080-NT tox: kills 2HG-producing HT-1080-NT fibrosarcoma cells; 360,000 tested, 1.6% active; HT-1080-NT fibrosarcoma viability, CellTiter-Glo ATP luminescence, 48 h; Potency, µM (top dose mostly 46.1 µM), actives largely listed as cytotoxic; AID 686970;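 also: NT is the 2HG producing partner of a matched IDH1 knockdown line; nearly all actives have a fitted effect of over 55% in size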
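HT-1080-NT; 750 cells/well; 5% FBS RPMI; 48 h compound, 37 degrees C; CellTiter-Glo luminescence; curve fitting and curve-class assignment.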
DT40 TDP1 CPT: DT40-hTDP1 cell growth loss with CPT; chicken DT40 Tdp1-/-;hTDP1 cells + 20 nM CPT, ATP luminescence, 48 h; Potency, µM (top dose mostly 46.2 µM), most hits filed as inhibitors; 420,000 tested, 12% active; also: nearly all actives have a fitted effect of over 55% in size
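Chicken DT40 Tdp1-/- cells complemented with human TDP1, 400 cells/well, exposed to compounds plus 20 nM camptothecin for at least 48 h at 37 C; viability read as ATP content by CellTiter-Glo luminescence.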
Large screens that a line does not name were inactive. Unless noted, calls follow the shape of the dose curve; as a rule, active = well fitted curve in the direction sought with a large enough effect; inconclusive = small, poorly fitted or top-dose-only effect, or another doubt; inactive = no such curve, though single readings can be large; an effect the other way counts as inactive or inconclusive.

COc1ccccc1C(=O)c1cn(CC(=O)Nc2ccccc2F)c2nc(C)ccc2c1=O	none (no result: IL-1B inflam inh, HT1080 IDH1KD tx, uPA generation, HT1080-NT tox)
Cc1nc2nncn2c(Nc2ccccc2)c1C	DT40 TDP1 no CPT 18.4µM, DT40 TDP1 CPT 20.6µM (no result: IL-1B inflam inh, HT1080 IDH1KD tx, uPA generation, HT1080-NT tox)
O=C(NCc1ccccc1)c1ccc2nc(CCc3ccccc3)oc2c1	DT40 TDP1 no CPT inconclusive (no result: IL-1B inflam inh, HT1080 IDH1KD tx, uPA generation, HT1080-NT tox)
CC(NC(=O)c1ccc(N2Cc3ccccc3Oc3ncccc32)s1)c1ccccc1 (centres undefined)	DT40 TDP1 no CPT inconclusive (no result: IL-1B inflam inh, HT1080 IDH1KD tx, uPA generation, HT1080-NT tox)
CC(=O)N1CCC2(CC1)OC(=O)C(C)=C2C(=O)NCc1ccc(Cl)cc1	none (no result: IL-1B inflam inh, HT1080 IDH1KD tx, uPA generation, HT1080-NT tox)
COc1ccccc1Cc1c(C2CCCCC2)nc2cc(C)c(Br)c(C)n12	none (no result: uPA generation)
N#Cc1cc2cc3c(cc2nc1NCCNC(=S)NCCCN1CCOCC1)OCO3	DT40 TDP1 no CPT inconclusive
Cc1c(C)n(C)c2ccc(C(=O)NCCCN3CCN(c4ccccc4F)CC3)cc12	DT40 TDP1 no CPT inconclusive, HT1080 IDH1KD tx inconclusive, HT1080-NT tox inconclusive, DT40 TDP1 CPT 9.2µM
CCN1CCN(CCNC(=O)c2ccc3c(c2)N(Cc2ccc(F)cc2)C(=O)/C(=C/c2ccccc2)S3)CC1	IL-1B inflam inh -102, DT40 TDP1 no CPT 8.2µM, HT1080 IDH1KD tx 5.2µM, HT1080-NT tox 6.5µM, DT40 TDP1 CPT 12µM
CN(C)c1cccc(N(C)C)c1CNC(=O)NC(=O)c1c(F)cccc1F	DT40 TDP1 no CPT inconclusive, HT1080-NT tox inconclusive, DT40 TDP1 CPT inconclusive
CCC(=O)Nc1cccc(C(=O)c2ccccc2)c1	none
CCc1ccccc1N(CC(=O)NC(C)c1ccccc1)S(C)(=O)=O (centres undefined)	none
Cc1ccc(/C=C2\CCCC3=C2NC(=S)NC3c2ccc(C)cc2)cc1 (centres undefined)	DT40 TDP1 no CPT inconclusive
Cc1onc(-c2ccccc2)c1C(=O)NNC(=S)NC(=O)/C=C/c1ccccc1	DT40 TDP1 no CPT 18µM, HT1080 IDH1KD tx inconclusive, DT40 TDP1 CPT 21µM
CCN(CC)c1ccc(N=Nc2ccc(S(=O)(=O)N(C)C)cc2)c(S(=O)(=O)NCC[n+]2ccccc2)c1	none (no result: IL-1B inflam inh, HT1080 IDH1KD tx, uPA generation, HT1080-NT tox)
CC1CCCCC1NS(=O)(=O)c1ccc(S(=O)(=O)NCc2ccncc2)cc1 (centres undefined)	DT40 TDP1 no CPT 7.3µM, HT1080 IDH1KD tx inconclusive, DT40 TDP1 CPT 6.5µM (no result: uPA generation)
O=C(NN=Cc1ccc2c(c1)OCO2)NN=Cc1ccc2c(c1)OCO2	IL-1B inflam inh -89.5, DT40 TDP1 no CPT inconclusive
OC[C@@H]1CN(Cc2ccc(-c3ccccc3)cc2)C[C@H](n2cnc3c(NCc4ccco4)ncnc32)O1	DT40 TDP1 no CPT 9.2µM, HT1080 IDH1KD tx 18µM, HT1080-NT tox 21µM, DT40 TDP1 CPT 9.2µM (no result: uPA generation)
COc1cccc(OC)c1C(=O)Nc1nc(-c2ccccc2)cs1	none
Cc1cccc2cc(C#N)c(NCCCNS(=O)(=O)c3ccc(Cl)cc3)nc12	DT40 TDP1 no CPT inconclusive, HT1080 IDH1KD tx inconclusive, HT1080-NT tox inconclusive, DT40 TDP1 CPT 18µM
Cc1cc(C)cc(N(C(=O)c2snc(C(N)=O)c2N)C(C(=O)NCC2CCCO2)c2cccs2)c1 (centres undefined)	IL-1B inflam inh inconclusive, DT40 TDP1 no CPT 25.9µM, DT40 TDP1 CPT 23.1µM
CC(C)CN(CCNC(=O)c1cc(=O)[nH]c2ccc(S(=O)(=O)N3CCCCCC3)cc12)CC(C)C	none (no result: IL-1B inflam inh, HT1080 IDH1KD tx, uPA generation, HT1080-NT tox)
CN(C)c1ccc(C=O)c(F)c1	none (no result: IL-1B inflam inh, HT1080 IDH1KD tx, uPA generation, HT1080-NT tox)
COc1cc2c(oc(=O)c3cc(C)cc(OC)c32)c2c(C3OC(C)C(O)C(C)(O)C3O)ccc(O)c12 (centres undefined)	IL-1B inflam inh -100.7, DT40 TDP1 no CPT 1.46µM, HT1080 IDH1KD tx inconclusive, HT1080-NT tox inconclusive, DT40 TDP1 CPT 1.46µM
Cc1cccc(NC(=O)C2CCCN(c3ncnc4c3nc3n4CCCCC3)C2)n1 (centres undefined)	DT40 TDP1 no CPT 7.31µM, DT40 TDP1 CPT 10.3µM
COc1ccccc1C1CC(=O)N(c2cccc(C(F)(F)F)c2)C2=C1C(=O)OC2 (centres undefined)	DT40 TDP1 no CPT inconclusive, DT40 TDP1 CPT 8.2µM (no result: IL-1B inflam inh, HT1080 IDH1KD tx, uPA generation, HT1080-NT tox)

Screening data deposited in PubChem by National Center for Advancing Translational Sciences (NCATS).
